# Screens from PubChem BioAssay.
# Hits are enriched below; roughly 19% of the tested compounds scored in any of these assays.
# TDP1 cell noCPT – qHTS for Inhibitors of human tyrosyl-DNA phosphodiesterase 1 (TDP1): qHTS in cells in absence of CPT. Potency, µM (highest dose often 46.2 µM), hits mostly inhibitors. 420,000 compounds, 15% hits. DT40 Tdp1-/- hTDP1 cells, no CPT, ATP luminescence, 48 h; further: nearly all actives have a fitted effect of over 55% in size
#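 Luminescent ATP content (CellTiter-Glo) served as the growth readout. Knockout chicken DT40 cells expressing human TDP1 were exposed to compounds without camptothecin for a minimum 48 hr at 37 °C.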
# KB-V1 MDR tox – KB-V1 MDR subline cytotoxicity; KB-V1 MDR cells viability, CellTiter-Glo, 72 h; Potency, µM (series often up to 46.1 µM), most hits filed as cytotoxic; 400,000 compounds, 3.4% hits; AID 1347076; further: nearly all actives have a fitted effect of over 60% in size
#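 Cytotoxicity via CellTiter-Glo luminescence after 72 h compound exposure at 37 degrees C. Cells: drug-selected KB-V1 line, DMEM phenol-red free plus 10% FBS. Compounds tested at multiple concentrations; normalized data fitted to concentration-effect curves.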
# DT40 TDP1 CPT – DT40-hTDP1 cell growth loss with CPT; 420,000 compounds, 12% hits; Potency, µM (titrated, usually from 46.2 µM), most hits filed as inhibitors; AID 686979; chicken DT40 Tdp1-/-;hTDP1 cells + 20 nM CPT, ATP luminescence, 48 h; further: nearly all actives have a fitted effect of over 55% in size
#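 Cell growth measured by CellTiter-Glo luminescence after a minimum 48 h, 37 C compound exposure with 20 nM CPT in Tdp1-knockout DT40 cells stably expressing hTDP1, seeded 400/well; qHTS titration format.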
# HT1080 IDH1KD tx – kills HT-1080 cells with IDH1 knockdown; HT-1080 IDH1 knockdown viability, ATP luminescence, 48 h; Potency, µM (doses to about 46.1 µM), most hits filed as cytotoxic; 360,000 compounds, 2% hits
#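 HT-1080-IDH1KD cells (IDH1 knocked down), 750/well in RPMI with 5% FBS, treated with compound 48 h at 37 degrees C. Viability by CellTiter-Glo luminescence, normalised to DMSO and no-cell wells; concentration-response curves classed.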
# HT1080-NT tox – kills 2HG-producing HT-1080-NT fibrosarcoma cells; HT-1080-NT fibrosarcoma viability, CellTiter-Glo ATP luminescence, 48 h; 360,000 compounds, 1.6% hits; Potency, µM (highest dose often 46.1 µM), usual class: cytotoxic; AID 686970;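 further: NT is the 2HG producing partner of a matched IDH1 knockdown line; nearly all actives have a fitted effect of over 55% in size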
#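 Fibrosarcoma NT cells, 750 per well in 5% FBS RPMI, were exposed to compound for 48 hours. Viability: CellTiter-Glo luminescence.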
# KB-3-1 tox – kills parental KB-3-1 adenocarcinoma cells | KB-3-1 viability, CellTiter-Glo ATP luminescence, 72 h | Potency, µM (titrated, usually from 46.1 µM), most hits filed as cytotoxic | 400,000 compounds, 1.4% hits | AID 1347075; further: nearly all actives have a fitted effect of over 60% in size
#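 Here the drug-naive KB-3-1 line serves as comparator for MDR sub-line selectivity; cells received compound titrations, 72 h at 37 °C, then CellTiter-Glo readout.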
# Numbers stand for hits; . = inactive; ? = inconclusive; / = not tested or not shown; [ ] = remark or other dose. The call rests on the fitted dose curve; in most records, active means well fitted curve in the direction sought with a large enough effect; inconclusive means small, poorly fitted or top-dose-only effect, or another doubt; inactive means no such curve, though single readings can be large; an effect the other way counts as inactive or inconclusive.
SMILES,TDP1 cell noCPT,KB-V1 MDR tox,DT40 TDP1 CPT,HT1080 IDH1KD tx,HT1080-NT tox,KB-3-1 tox
O=C(c1cnn2c(C(F)(F)F)cc(-c3cccs3)nc12)N1CCN(C(c2ccccc2)c2ccccc2)CC1,13µM,?,9.2µM,.,.,.
NC(Cc1ccccc1)c1csc(Nc2ccc(C(=O)NCCO)cc2)n1 (configuration not stated),?,.,?,.,.,.
CC(C)(C)OC(=O)N(CCc1ccccc1)Cc1ccc(OCc2cccc(NC(=O)C3CCCC3)c2)cc1,6.5µM,.,5.2µM,.,.,.
O=C1NN=C2CCCCCCC12 (configuration not stated),.,.,.,?,.,.
Cc1ccc(SCC(=O)Nc2ccc(N3CCN(C)CC3)c(F)c2)c(C)c1,16µM,.,21µM,?,?,.
CC(C)C[C@H](NC(=O)c1[nH]cnc1C(=O)Nc1ccc(CNC(=O)OC(C)(C)C)cc1)C(=O)OCc1ccccc1,15µM,?,?,.,?,.
CN(C(=O)COC(=O)CCC(=O)c1ccc(Cl)cc1)c1c(N)n(Cc2ccccc2)c(=O)[nH]c1=O,18µM,?,.,.,.,.
CC1(C)OC(=O)C2(Cc3ccc(Cl)cc3N3CCCCC32)C(=O)O1 (configuration not stated),.,.,.,/,/,.
Clc1ccc2nc(-c3ccccn3)c(Nc3ccc4c(c3)OCO4)n2c1,21µM,?,?,.,.,?
Cc1ccc(-c2ccccc2NC(=O)CS(=O)CC(=O)Nc2ccc(C)c(Cl)c2)o1 (configuration not stated),?,.,?,23µM,.,.
O=C(CNc1cccc(C(F)(F)F)c1)Nc1cccc(S(=O)(=O)N2CCCC2)c1,.,?,13µM,.,.,?
O=[N+]([O-])c1cc(Cl)cc(C2=NCCN2)c1,?,.,18.4µM,.,.,.
COc1ccccc1Cc1c(C2CCCCC2)nc2ccc(Cl)cn12,25.9µM,.,23.1µM,?,?,?
O=C(c1ccc(Br)cc1)N1CCN(Cc2ccccc2)CC1,.,?,.,.,.,.
Cc1ccc(C23CC4CC(CC(C(=O)N5CCN(C)CC5)(C4)C2)C3)cc1,?,?,?,.,.,?
CN(C)c1ccc(CNC(=O)/C=C/[C@H]2O[C@@H](n3ccc(=O)[nH]c3=O)[C@H](O)[C@@H]2O)cc1,.,.,.,.,.,.
CC(=O)c1ccc(-c2cccc([C@H]3[C@@H]4C=CC[C@@H](C)[C@@H]4C(=O)N3Cc3ccccc3)c2)cc1,13µM,.,10µM,?,?,.
N#Cc1cn(CC(=O)N2CCCC2)c2ccccc12,.,.,.,.,.,.
CN(N)c1nc(C(F)(F)F)nc2ccccc12,.,.,.,.,.,.
COc1cccc(N2CCN(C(=O)CN3CCSc4ccc(S(=O)(=O)N(C)C)cc43)CC2)c1,/,?,/,/,/,.
CCc1noc(C)c1C(=O)NNC(=O)c1ccccc1Cl,.,.,.,.,.[9.24 µM],.
O=C(c1ccco1)N1CCN(C(=O)c2cnn3c(C(F)(F)F)cc(-c4cccs4)nc23)CC1,?,.,.,.,.,.
CCOC(=O)c1c(NC(=O)CN2C(=O)NC3(CCCCC3)C2=O)sc(C)c1-c1ccc(C)cc1,21µM,21µM,18µM,.,.,?
Cc1ccc(S(=O)(=O)NCCc2cn3c(C)csc3n2)cc1,.,/,.,/,/,/
COc1ccc(C2=NN3C(C2)c2ccccc2OC3c2cccs2)cc1 (configuration not stated),.,?,.,.,.,.
SMILES,TDP1 cell noCPT,KB-V1 MDR tox,DT40 TDP1 CPT,HT1080 IDH1KD tx,HT1080-NT tox,KB-3-1 tox
COCCNC(=O)C(c1ccc(C)cc1)N(Cc1ccco1)C(=O)CCC(=O)Nc1ccccn1 (configuration not stated),.,.,.,.,.,.
CCOC(=O)c1cccc(NC(=O)CSc2nc3cc4ccccc4cc3[nH]2)c1,23.1µM,.,?,/,/,.
COc1cccc(-n2nc(C#N)c(Cl)cc2=O)c1,2.9µM,.,2.3µM,15µM,9.2µM,?
Cc1ccc(S(=O)(=O)Nc2cccc3ncccc23)s1,1µM,?,0.92µM,?,?,5.8µM
COc1cccc2cc(-c3nc4ccc(C)cc4[nH]3)c(=O)oc12,?,.,.,/,/,.
CN1CCN2c3ccccc3CC(C#N)(C#N)C2C1 (configuration not stated),.,.,.,.,.,.
COc1cc(NC(=O)COc2ccc(Cl)cc2)ccc1-c1cc2ccccc2oc1=O,4.61µM,?,4.11µM,?,?,?
CCNC(=S)NNC(=O)CCc1nc2cc(Cl)ccc2n(Cc2ccccc2)c1=O,?,?,.,?,.,.
O=C(CSc1nnc2scc(-c3ccccc3)n12)Nc1nsc(-c2ccccc2)n1,23µM,.,15µM,?,.[9.24 µM],?
CN(C)c1ncc2nc(-c3ccc(Cl)cc3)c(=O)n(C3CC3)c2n1,.,/,.,/,/,/
Cc1ccc(CN2CC(C(=O)Nc3ccc(C)c(S(=O)(=O)N4CCCCC4)c3)CC2=O)cc1 (configuration not stated),?,20.6µM,?,.,.,16.4µM
Cc1cc(NC(=O)c2ccc3[nH]c(C)c(C)c3c2)ccn1,25.9µM,?,20.6µM,?,.,?
C=CCn1c(-c2cccnc2Cl)nc2cc(Cl)c(Cl)cc21,?,.,18.4µM,.,.,.
Cc1ccc(NC(=S)NNC(C)(C)C)cc1,.,.,.,18µM,?,.
O=C(NCc1nnnn1-c1ccc(F)cc1)C(=O)c1c[nH]c2ccccc12,?,.,.,.,.,.
CC(C)Oc1ccc(C(=O)NC(=S)Nc2ccc(CN3CCOCC3)cc2)cc1,18.4µM,?,?,.,.,.
COc1cc(CNC(=O)c2cnn(-c3ncc4c(n3)-c3ccccc3CC4)c2C)cc(OC)c1OC,.,/,.[9.04 µM],/,/,/
Cc1ccc(-c2ccc(SCC(=O)c3ccccc3)nn2)cc1,?,.,.,.,.,.
